Assay results as given in PubChem BioAssay (NCATS).
Calls of active or inactive are those of the source. Entries that show only a call come without a potency. Calls follow the shape of the dose curve; as a rule, active = well fitted inhibition curve with a large enough effect; inconclusive = small, poorly fitted or top-dose-only effect; inactive = no such curve, though single readings can be large or run the other way.

assay: qHTS assay for measurement of the activity of small molecule inhibitors on Zika virus induced Caspase-3 activity in human astrocytoma cells (AID 1224859); settings: SNB-19 ZIKV-induced caspase-3/7, luminescence, 6 h; series mostly up to 45.7 µM
Text: National Center for Advancing Translational Sciences [NCATS]
Johns Hopkins University School of Medicine
Increase in the Caspase-3 activity indicates an activation of apoptosis cell death pathway caused by Zika virus infection in certain types of neuronal cells including human neural progenitor cells (hNPCs), astrocytes, and astrocytoma cell line (SNB-19). This cell-based caspase-3 activity assay measures the increased caspase-3 activity in the astrocytoma cell line (SNB-19) after a 6-hour Zika virus infection with a luminescence readout. A decrease in the luminescence signal in this assay by small molecule treatment indicates an inhibitory effect of that small molecule on the Zika virus induced caspase-3 activity that may correlate with its effect on reduction of Zika virus caused cell death.
The medium for SNB-19 cells is composed of RPMI 1640 (ATCC, Cat.# 30-2001), 10% fetal bovine serum (FBS) (GE healthcare Life Sciences, Cat.# SH30071.03), and 1% Pen/Strep (Gibco, Cat.# 15140-122). A Caspase-Glo 3/7 assay kit (catalog number G8092; Promega, Madison, WI) was used to detect caspase-3 activity induced by Zika virus infection in human cells. The reagent mixture was reconstituted as described in the protocol from the manufacturer. Polystyrene tissue culture treated and PDL coated white plates were obtained from Greiner Bio-One (Monroe, NC). Cells were seeded in 384- or 1536-well assay plates and cultured at 37 C with 5% CO2 for 16 to 20 hours. The typical cell seeding density in the 1536-well plate assay is 250 cells/well in 3ul medium for SNB-19 cells in tissue culture treated plates. Compounds were added to cells and incubated for one hour before addition of ZIKV solution to cells (2 FFU/cell). After incubation at 37 C with 5% CO2 for 6 hours, the reagent mixture of Caspase-Glo 3/7 assay kit was added to each well, followed by incubation at room temperature for 30 minutes. The luminescence intensity of the assay plates was measured using a ViewLux plate reader (PerkinElmer). Data were normalized by using the cell-containing wells without ZIKV as a negative control (0% induction of caspase 3/7 activity) and wells containing ZIKV infected cells (Caspase-3 activity induced) as a positive control (100% induction of caspase 3 activity). The percentage inhibitions of the increased Caspase-3 activity by small molecule inhibitors were then calculated.
Potency is read from the fitted curve at half-maximal effect.

Row | Compound | Potency
1 | Cc1ccc(NC(=O)c2ccc(CN3CCN(C)CC3)cc2)cc1Nc1nccc(-c2cccnc2)n1 | inactive
2 | O=C(O)c1cccc(-c2noc(-c3ccccc3F)n2)c1 | inactive
3 | CCN(CC)CCOc1ccc(Cc2ccccc2)cc1 | inactive
4 | COC1=C(OC)C(=O)C(CCCCCCCCCCO)=C(C)C1=O | inactive
5 | Cc1nccn1CC1CCc2c(c3ccccc3n2C)C1=O (stereo not given) | inactive
6 | Cc1ccc(S(=O)(=O)NC(=O)NN2CC3CCCC3C2)cc1 (stereo not given) | inactive
7 | CCOC(=O)C1=C(O)C(=O)N(Cc2ccccc2)C1 | inactive
8 | CN(C)[C@@H](CCOc1cccc2ccccc12)c1ccccc1 | inactive
9 | Clc1ccc(C(Cn2ccnc2)OCc2ccc(Sc3ccccc3)cc2)c(Cl)c1 (stereo not given) | inactive
10 | C[C@@H](N)C1CCC(C(=O)Nc2ccncc2)CC1 (stereo not given in full) | inactive
11 | O=C(CS(=O)Cc1ccco1)NCC=CCOc1cc(CN2CCCCC2)ccn1 (stereo not given) | inactive
12 | CC(=O)Nc1ccc(O)cc1 | inactive
13 | S=c1nc[nH]c2nc[nH]c12 | inactive
14 | C[C@H](Cn1cnc2c(N)ncnc21)OCP(=O)(O)O | inactive
15 | O=C1NC(=O)C(c2ccccc2[N+](=O)[O-])=C1Nc1ccc(O)c(Cl)c1 | inactive
16 | C[C@]12CCC(=O)C=C1CC[C@@H]1[C@H]2[C@@H](O)C[C@@]2(C)[C@H]1CC[C@]2(O)C(=O)CO | inactive
17 | COc1ccccc1N1CCN(CCN(C(=O)C2CCCCC2)c2ccccn2)CC1 | inactive
18 | CC1Cc2ccccc2N1NC(=O)c1ccc(Cl)c(S(N)(=O)=O)c1 (stereo not given) | inactive
19 | NCCCCNCCCN | inactive
20 | CN(c1nccc(=O)[nH]1)C1CCN(c2nc3ccccc3n2Cc2ccc(F)cc2)CC1 | inactive

Row | Compound | Potency
21 | CC(=O)NC[C@H]1CN(c2ccc(N3CCOCC3)c(F)c2)C(=O)O1 | inactive
22 | O=c1ccc2ccc(O)c(O)c2o1 | inactive
23 | CN(C)C(=O)COC(=O)Cc1ccc(OC(=O)c2ccc(N=C(N)N)cc2)cc1 | inactive
24 | Cc1ccc(C(=O)c2cc(O)c(O)c([N+](=O)[O-])c2)cc1 | inactive
25 | COc1c(O)cc2c(c1O)[C@@H]1O[C@H](CO)[C@@H](O)[C@H](O)[C@H]1OC2=O | inactive
26 | Nc1ccn([C@@H]2O[C@H](CO)[C@@H](O)C2O)c(=O)n1 (stereo not given in full) | inactive
27 | CN(C)c1ccc(O)c2c1C[C@H]1C[C@H]3[C@H](N(C)C)C(=O)C(C(N)=O)=C(O)[C@@]3(O)C(=O)C1=C2O | inactive
28 | O=c1oc2cc(O)ccc2s1 | inactive
29 | C=CCc1cc(OC)c(O)c(C(=O)NCCO)c1 | inactive
30 | C[Se]CCC(N)C(=O)O (stereo not given) | inactive
31 | COc1cc2c(cc1OC)C1CC(=O)C(CC(C)C)CN1CC2 (stereo not given) | inactive
32 | c1cnc2cc3c(cc2n1)C1CNCC3C1 | inactive
33 | CC1(C)CCC(C)(C)c2cc(NC(=O)c3ccc(C(=O)O)cc3)ccc21 | inactive
34 | O=Nc1c(-c2c(O)[nH]c3cc(Br)ccc23)[nH]c2ccccc12 | inactive
35 | N=C(N)c1ccc2cc(OC(=O)c3ccc(N=C(N)N)cc3)ccc2c1 | inactive
36 | Cc1c(C(=O)NN2CCCCC2)nn(-c2ccc(Cl)cc2Cl)c1-c1ccc(Cl)cc1 | inactive
37 | CCOC(=O)c1c(C)n(C)c2ccc(O)cc12 | inactive
38 | C=C(c1ccc(C(=O)O)cc1)c1cc2c(cc1C)C(C)(C)CCC2(C)C | inactive
39 | Clc1ccc(C(Cn2ccnc2)OCc2ccsc2Cl)c(Cl)c1 (stereo not given) | inactive
40 | COc1cc2nc(N3CCN(C(=O)C4CCCO4)CC3)nc(N)c2cc1OC (stereo not given) | 14.8 µM (active)
